Among all 350,000 compounds or so, about 9,900 (2.8%) were called active. Roughly 15% stayed inconclusive and do not appear here. Calls come from the whole dose curve; as a rule, active = well fitted activation curve with a large enough effect; inconclusive = small, poorly fitted or top-dose-only effect; inactive = no such curve, though single readings can be large or run the other way. The list comes from a sample in which actives are over-represented; it also holds similar structures and randomly drawn compounds. Entries that show only a call come without a potency.

Experimental findings from PubChem BioAssay AID624296 (National Center for Advancing Translational Sciences (NCATS), 2012) are described below.
Potency is the fitted concentration of half-maximal effect.

The test is described as follows: A quantitative high throughput screen for small molecules that induce DNA re-replication in MCF 10a normal breast cells. Note: nearly all actives have a fitted effect of over 50% in size. The conditions noted are these: MCF 10A DNA re-replication, Hoechst nuclear intensity, 48 h; series mostly up to 46.1 µM.
As to `Cc1nn(Cc2ccccc2)c(C)c1C(=O)N1CCN(CC(=O)Nc2ccccc2Cl)CC1`, the Potency entry was “inactive”. For the compound `CC(C)(C)c1ccc(C(=O)NCC(=O)OCN2C(=O)c3ccccc3C2=O)cc1`, the activity, positive = re-replication is -182% [at 0.0737 µM] (inactive). As to `CCN(CC(=O)Nc1ccccc1OC)C(=O)CC1CC2CCC1C2` (stereo not given), the Potency entry is “inactive”.

As to `COc1cnn(-c2ccc([N+](=O)[O-])cc2)c(=O)c1Cl`, the Potency is 18.4 µM (active). Same read-out and setting: the entry for `CC(C)(C)OC(=O)N[C@H](C(=O)OC(C)(C)C)c1ccc(Br)cc1` is “inactive”. The same measure, in the same setting: the value for `CCCCNc1nc2c(c(=O)n(C)c(=O)n2C)n1Cc1cccc(OC)c1` was “inactive”.

`O=C(CNC(=O)c1ccc2ccccc2c1)Nc1ncccc1O`: the Potency result is “inactive”. Same read-out and setting: the entry for `O=C(Nc1cc(S(=O)(=O)N2CCCCC2)ccc1Cl)C1COc2ccccc2O1` (stereo not given) is “inactive”. As for `Cc1csc(NC(=O)c2ccc(C)s2)n1`, the Potency result is “inactive”. `O=S(=O)(Nc1ncnc2sccc12)c1cccc(F)c1`: the Potency result is “inactive”.

Consider `C[C@@H]1CN([C@@H](C)CO)C(=O)c2cccc(NS(=O)(=O)c3ccc(F)cc3)c2O[C@H]1CN(C)C(=O)NC1CCCCC1`, for which the Potency entry is “inactive”. Still for that read-out and setting: the figure for `COc1ccccc1CSc1nc2ccccc2[nH]1` is 8.2 µM (active); for `COc1ccc(S(=O)(=O)N2CCOCC2)cc1NC(=O)CC1CC2CCC1C2` (stereo not given) it is “inactive”. On the same count and under the same terms, the value for `Cc1ccc(NC(=O)C(c2ccccc2)N2CCN(C(=O)c3ccco3)CC2)cc1` (stereo not given) was “inactive”; that for `O=C(Cc1nn[nH]n1)NCCC1=CCCCC1` was “inactive”.

Turning to `CCN(CC(=O)Nc1cc(Cl)ccc1C)C(=O)CSCc1ccccc1`, the Potency result was “inactive”. Same read-out and setting: the entry for `CCOc1ccc(-c2n[nH]c(C)c2-c2ccccn2)c(O)c1` is “inactive”. Same read-out and setting: the entry for `CSc1ccc(/C=N/NC(=O)c2cccc(Cl)c2)cc1` is “inactive”; for `COC(=O)[C@@]1(C)[C@H]2C(=O)N(Cc3ccccc3)C(=O)[C@H]2[C@H]2CN=C(SCC3CC3)N21` it is “inactive”. Same read-out and setting: the value for `C=CC[C@@H](CC(=O)N[C@@H](CO)Cc1ccccc1)C(=O)NCCOC(=O)[C@@H](CC=C)CC(=O)OC(C)(C)C` was “inactive”; that for `COc1ccc(OC)c(Nc2nc(-c3ccc(O)c(O)c3)cs2)c1` was 8.2 µM (active); that for `CC(=O)Nc1ccc(S(=O)(=O)NC(C)C(=O)OCCOc2ccc(F)cc2)cc1` (stereo not given) was “inactive”.

`Cc1cccc(-c2nc3ccccc3c(=O)n2NC(=O)Cc2ccc(Cl)cc2)c1`: the Potency result was “inactive”. Same read-out and setting: the entry for `O=C(OCc1cc(=O)n2ccsc2n1)C1(c2ccc(Cl)cc2)CC1` is “inactive”; for `Cc1c(C(=O)N2CCCc3ccccc32)sc2nc(-c3ccccc3)cn12` it is “inactive”.

As to `CC(=O)c1ccc(Oc2cc(C)nc(-n3nc(C)cc3C)n2)cc1`, the Potency was 4.11 µM (active). With `COc1cccc(NC(=O)CSc2nnc(C3CCCCC3)n2N)c1`, the Potency result is “inactive”. Turning to `NC(=O)C1CCN(C(=O)c2cc(S(=O)(=O)N3CCN(c4ccccc4)CC3)ccc2Cl)CC1`, the Potency entry is “inactive”. The same measure, in the same setting: the value for `Cc1ccc(NC(=O)N2CCC(c3nc4c(nnn4Cc4c(F)cccc4Cl)c(=O)[nH]3)CC2)cc1` was “inactive”; that for `Cc1nnc(NC(=O)Nc2ccc(Cl)c(Cl)c2)s1` was “inactive”. The same measure, in the same setting: the value for `COc1ccc(OC)c(S(=O)(=O)Nc2c(C)nn(C)c2C)c1` was “inactive”; that for `CCOc1ccc(NC(=O)CN(C)C(=O)CSc2ccccc2)cc1OCC` was “inactive”. With `COc1ccc(CNC(=O)COC(=O)c2ccc(C)c(S(=O)(=O)N3CCOCC3)c2)cc1OC`, the Potency result is “inactive”.

On to `COc1ccc(S(=O)(=O)N(C)C[C@@H]2Oc3ccc(NC(=O)Nc4c(C)noc4C)cc3C(=O)N([C@H](C)CO)C[C@@H]2C)cc1`, for which the Potency result was “inactive”. Still for that read-out and setting: the value for `CCOC(=O)CSC1=C(C#N)C(c2sccc2C)CC(=O)N1` (stereo not given) was 2 µM (active). Same read-out and setting: the entry for `CCOc1ccccc1-c1cc(C(=O)N2CCOCC2)c2ccccc2n1` is “inactive”; for `CCOC(=O)N1CCN(C(=O)C2CCN(c3ncnc4c3sc3cccc(F)c34)CC2)CC1` it is “inactive”; for `O=C(c1cn(-c2ccccc2)nc1-c1cccnc1)N1CCN(S(=O)(=O)c2ccccc2F)CC1` it is “inactive”. Still for that read-out and setting: the entry for `O=C(CN1CCCC1)Nc1sc2c(c1C(=O)Nc1ccccc1)CCCC2` is “inactive”. For `CN(C)C(=O)CCc1ccc2c3c([nH]c2c1)[C@]1(CCC2CCCC2)[C@@H](C(=O)N2CCOCC2)C[C@H](CC(=O)NCc2ccco2)C(=O)N1CC3`, the Potency result was “inactive”.

Turning to `CC(=O)N/N=C/c1cc2c(cc1[N+](=O)[O-])OCO2`, the Potency result is “inactive”. Still for that read-out and setting: the value for `Cc1ccc(C(C[N+](=O)[O-])c2c(C)cc3ccccn23)cc1` (stereo not given) was 20.6 µM (active). Same read-out and setting: the value for `O=C(N/N=C/c1cc2c(cc1Br)OCO2)C1COc2ccccc2O1` (stereo not given) was “inactive”; that for `Cc1ccc(C)c(N2CCN(C(=O)CCc3nc(-c4cccc(C(F)(F)F)c4)no3)CC2)c1` was “inactive”. Still for that read-out and setting: the value for `CCOc1cc(C=NNC(=O)CCCC(=O)NN=Cc2ccc(O)c(OCC)c2)ccc1O` was “inactive”; that for `CCC1(C)Cc2c(sc3[nH]c(=S)n(Cc4ccccc4)c(=O)c23)CO1` (stereo not given) was 13 µM (active); that for `COCCN(C(=O)C(C)N1C(=O)c2ccccc2C1=O)c1c(N)n(CC(C)C)c(=O)[nH]c1=O` (stereo not given) was “inactive”. Take `CCOc1ccc(/C=C(/C#N)c2nnc(N3CCOCC3)n2-c2ccccc2)cc1OC`: the Potency result was “inactive”.

Take `Cc1ccc(C)c(OCC(=O)NNC(=O)C2CCC2)c1`: the Potency entry was “inactive”. Still for that read-out and setting: the figure for `Cc1ccc(C(=O)/C=C/c2c(C)nn(-c3ccccc3)c2Cl)cc1` is 16.4 µM (active); for `COc1cc2c(cc1OC)C(Cc1cc(OC)c(OC)cc1[N+](=O)[O-])=NCC2` it is “inactive”.

As to `CC(C)Oc1ccc(CC(=O)NNC(=S)Nc2ccc(Br)cc2)cc1`, the Potency is 16.4 µM (active). On the same count and under the same terms, the value for `CCCn1c(C(C)Nc2nc(-c3ccc(C)cc3)cs2)nc2cc(Cl)c(N3CCCCC3)cc21` (stereo not given) was “inactive”; that for `CCN(C(=O)CSc1nnnn1-c1ccc(OC)cc1)C1CCS(=O)(=O)C1` (stereo not given) was “inactive”.

With `CC(C)OC(=O)CN1C(=O)c2ccccc2C1=O`, the Potency entry was “inactive”.

Consider `CCOc1ccccc1N(CC(=O)Nc1ccccc1C(=O)OC)S(C)(=O)=O`, for which the Potency result is “inactive”. On the same count and under the same terms, the entry for `CCn1c(=O)c(C(=O)NCc2ccc3c(c2)OCO3)c(O)c2ccccc21` is “inactive”; for `O=C(O)CCn1cc(/C=C/C(=O)c2ccc(Cl)cc2)c(-c2cccc(Br)c2)n1` it is 4.11 µM (active); for `Cc1ccccc1-c1cc(C(=O)NCc2cccs2)n(CC2CC(c3cccnc3)=NO2)n1` (stereo not given) it is “inactive”. The same measure, in the same setting: the entry for `Cc1ccc(C(=O)NCCN2CCOCC2)cc1C` is “inactive”; for `O=C(c1cc2cc(Br)cc(Br)c2oc1=O)N1CCOCC1` it is “inactive”; for `Cc1ccnc(SCCn2c(Br)nc3c2c(=O)[nH]c(=O)n3C)n1` it is “inactive”. The same measure, in the same setting: the value for `C(#CCN1CCOCC1)CCCN1CCOCC1` was “inactive”; that for `COc1ccc(OC)c(NC(=O)c2sc3nc(C)cc(C)c3c2N)c1` was 11.6 µM (active); that for `Oc1[nH]c2ccccc2c1N=Nc1c(F)c(F)c(F)c(F)c1F` was “inactive”.

Regarding `Cc1c(/C=N/N2C(=O)C3C4C=CC(C4)C3C2=O)c2ccccc2n1C` (stereo not given), the Potency entry is “inactive”. Same read-out and setting: the entry for `CCOc1ncccc1C(=O)OCC(=O)Nc1cccc(S(=O)(=O)N2CCCCCC2)c1` is “inactive”; for `O=C(NCCN1CCOCC1)c1cc(-c2cccs2)nc2ccccc12` it is “inactive”. The same measure, in the same setting: the value for `COc1cccc(C(=O)OCC(=O)c2[nH]c(C)c(C(C)=O)c2C)c1` was “inactive”; that for `C[C@H](CO)N1C[C@H](C)[C@@H](CN(C)S(=O)(=O)c2ccc(F)cc2)Oc2ccc(NC(=O)CCC(F)(F)F)cc2C1=O` was “inactive”.

For the compound `CCC(C)N1C(=O)S/C(=C/c2ccc(Sc3nc4ccccc4[nH]3)o2)C1=O` (stereo not given), the Potency was 8.2 µM (active). On to `c1ccc(COc2ccccc2CNCc2cccnc2)cc1`, for which the Potency entry was “inactive”. Consider `COc1cc2ccccc2cc1C(=O)Nc1ccccc1C`, for which the Potency result is “inactive”. As to `CCCNC(=S)NC1CC2CCCC(C1)N2CC(C)C` (stereo not given), the Potency was 14.6 µM (active). On the same count and under the same terms, the value for `CNS(=O)(=O)c1cccc(C(=O)OCCCC(=O)c2ccccc2)c1` was “inactive”. The same measure, in the same setting: the value for `Cc1ccc(CSc2nc(-c3ccccc3)c(C#N)c(=O)[nH]2)cc1` was “inactive”.

On to `CC(C)(C)OC(=O)C[C@H]1C/C=C\C[C@@H](CC(=O)N[C@H](CO)Cc2ccccc2)C(=O)NC[C@@H](c2ccccc2)OC1=O`, for which the Potency result is “inactive”. On the same count and under the same terms, the figure for `O=C(Nc1cccnc1)c1ccc(Cl)c([N+](=O)[O-])c1` is 20.6 µM (active). Consider `CCCC(=O)n1nc(-c2ccccc2)nc1N`, for which the Potency entry is “inactive”.

On to `CCCn1c(CCNc2nc(-c3ccc(OC)cc3)cs2)nc2ccccc21`, for which the Potency entry was “inactive”. Turning to `NCCN1CCN2C(=O)CN(C(=O)c3ccccc3)CC12` (stereo not given), the Potency entry is “inactive”. The same measure, in the same setting: the value for `O=c1[nH]nc(SCCS(=O)(=O)c2ccc(F)cc2)n1-c1ccccc1C(F)(F)F` was 18.4 µM (active); that for `CN(C(=O)c1cccc(NC(=O)Cc2ccc(NC(=O)C3CCN(C(=O)C4CCCCC4)CC3)cc2)c1)C1CCC1` was “inactive”; that for `COc1ccc(CCNC(=O)Cc2ccc(C)cc2)cc1OC` was “inactive”. As to `O=c1ccc2c(-c3ccccc3S(=O)(=O)O)c3ccc(O)c(O)c3oc-2c1O`, the Potency entry was “inactive”.

For `O=C1C=C(c2ccc(Cl)cc2)C(=O)N1Nc1ccccc1`, the Potency was 5.8 µM (active). Regarding `COc1cccc(-n2c(SCC(=O)NC3CCS(=O)(=O)C3)nc3ccccc3c2=O)c1` (stereo not given), the Potency entry was “inactive”.

Take `CCS(=O)(=O)c1cc([N+](=O)[O-])c(Sc2ccccc2N)s1`: the Potency result is “inactive”. For `O=C(O)CCCC(=O)Nc1ccccc1-n1ccnc1`, the Potency result was “inactive”. The same measure, in the same setting: the entry for `CC/C(=C\c1ccc(Cl)cc1)c1ccncc1` is “inactive”. Regarding `COC(=O)C1CCN(C(=O)COC(=O)c2cc(S(=O)(=O)N3CCOCC3)ccc2C)CC1`, the Potency result is “inactive”. On the same count and under the same terms, the entry for `CCN(C(=O)CSc1cccc[n+]1[O-])c1ccccc1` is “inactive”; for `CC(C)=CCc1c(O)c(CC=C(C)C)c2occ(-c3ccc(O)cc3)c(=O)c2c1O` it is 9.2 µM (active). The same measure, in the same setting: the value for `COc1ccc(S(=O)(=O)N2CCN(C(C)C(=O)Nc3ccc(C(C)C)cc3)CC2)cc1` (stereo not given) was “inactive”; that for `CCn1c(=N)c(S(=O)(=O)c2ccc(F)cc2)cc2c(=O)n3ccccc3nc21` was 13 µM (active).

For `O=C(Nc1nnc(-c2ccccc2)o1)c1cccc(S(=O)(=O)N2CCOCC2)c1`, the Potency result is “inactive”. The same measure, in the same setting: the value for `CCSc1nsc(NC(=O)Nc2cccc(C(C)=O)c2)n1` was 16.4 µM (active); that for `CCCN(C(=O)CSc1nnc(N)s1)c1c(N)n(Cc2ccccc2)c(=O)[nH]c1=O` was “inactive”.

With `CCc1sc(C(=O)N2CCN(CC(=O)Nc3cccc(F)c3)CC2)cc1C`, the Potency result was “inactive”. Still for that read-out and setting: the value for `CSc1nc(N(C)NC(=O)c2cccc(C)c2)c2ccccc2n1` was 0.231 µM (active).
